In the library only some 7.8% were active in any assay of this set; here they are far more common.
Marburg entry inh – blocks Marburg virus binding to or entry into cells | Potency, µM (doses to about 37.8 µM), inactives show at the top dose activity change, negative = inhibition, most hits filed as inhibitors | Marburg virus pseudotyped entry inhibition, cell reporter | AID 540276 | actives 1.8% (n = 300,000); calls by dose curve; tested in HEK293 cells; note: potency is the fitted concentration of half-maximal effect
HCMV inh – inhibitors of human cytomegalovirus; HFF cells, HCMV-luciferase reporter, 72 h; stronger effect = lower value; activity change, negative = inhibition, % at 57.5 µM; actives 4.5% (n = 410,000); AID 1259415; in the data active = activity change below about -60%; inconclusive = no clear call, values can overlap the other calls; inactive = above about -39%
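Human foreskin fibroblasts infected with luciferase-reporter HCMV at MOI 1 PFU/cell, compounds at two doses. Luciferase measured 72 h post infection; normalized to buffer-only basal and Salinomycin (10uM) controls.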
HCV inh – HCV inhibition; Huh7.5.1 HCVcc-Cre infection, luciferase reporter, 44 h; Potency, µM (highest dose often 41.8 µM), without a hit: top-dose activity change, negative = inhibition, actives largely listed as inhibitors; actives 3.4% (n = 340,000); AID 651820; active = well fitted inhibition curve with a large enough effect; inconclusive = small, poorly fitted or top-dose-only effect, or another doubt; inactive = no such curve, though single readings can be large or run the other way; note: potency is the fitted concentration of half-maximal effect
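Seed cells (1,000/well) for 4 h; treat with compound and infect with HCVcc-Cre, moi about 0.5. Incubate 44 h, then detect luciferase activity.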
Lassa entry inh – Lassa virus entry inhibition | Lassa virus pseudotype entry inhibition, cell reporter | actives 1.2% (n = 300,000) | Potency, µM (top dose mostly 37.9 µM), for the others: at the top dose activity change, negative = inhibition, most hits filed as inhibitors; calls by dose curve; tested in HEK293 cells; note: potency is the fitted concentration of half-maximal effect; nearly all actives have a fitted effect of over 50% in size
Vaccinia mCherry – vaccinia inhibition (mCherry reporter); Vaccinia virus mCherry reporter infection, fluorescence; actives 0.63% (n = 310,000); Potency, µM (highest dose often 36.5 µM), without a hit: at the highest dose activity change, negative = inhibition, usual class: inhibitors; AID 720579; calls by dose curve; tested in A549 cells; note: potency is the fitted concentration of half-maximal effect; nearly all actives have a fitted effect of over 35% in size
VACV Venus inh – vaccinia inhibition (Venus reporter) | Vaccinia virus Venus reporter expression, fluorescence | Potency, µM (highest dose often 36.5 µM), inactives show at the top dose activity change, negative = inhibition, most hits filed as inhibitors | actives 0.46% (n = 330,000); calls by dose curve; tested in A549 cells; note: potency is the fitted concentration of half-maximal effect; nearly all actives have a fitted effect of over 30% in size
An asterisk follows results filed as active; i = inactive; u = inconclusive; x = no result shown; [ ] = remark or other dose. % is set by controls: 0 for no effect and ±100 for the full control effect.

SMILES	Marburg entry inh	HCMV inh	HCV inh	Lassa entry inh	Vaccinia mCherry	VACV Venus inh
O=C1CCCC2=C1C1c3ccccc3C(=O)N1c1ccc(C(=O)c3ccccc3)cc1N2 (configuration not stated)	u	-76*	u	u	-11%[1.46 µM]	-19%
Cc1cccc(-n2c(/C=C/c3ccccc3O)nc3ccccc3c2=O)c1	x	-98*	x	u	-24%	u
Cc1cccc(N2CCN(C(=O)c3noc4c3CCCCC4)CC2)c1C	x	-40	x	-13%[46.1 µM]	i	-8%
Cc1cccc(C)c1-c1ccc(CN2C(CC(C)C)C(=O)N(Cc3cn(CC4CCCCC4)nn3)CCS2(=O)=O)cc1 (configuration not stated)	x	-100*	6%	x	u	-9%
Cc1ccc(NCC(=O)Nc2cccc(F)c2)cc1S(=O)(=O)N1CCCCCC1	u	-98*	u	u	-18%	-13%
CCc1ccc(NC(=O)c2ccc3c(c2)CCN3S(C)(=O)=O)cc1	x	5	x	x	i	-28%
CCN1CSC(=S)N(Cc2ccccc2)C1	u	u	11µM*	4%[46.1 µM]	i	-10%
Cc1nn(C)c(C)c1CNC(=O)c1nn2c(c1Cl)NC(c1cccs1)CC2C(F)(F)F (configuration not stated)	u	-86*	u	-22%	u	u
Cc1ccc(NS(=O)(=O)c2cc([N+](=O)[O-])ccc2NNC(=S)Nc2cccc(Cl)c2)c(C)c1	u	x	u	u	-11%	-1%
COCC1CN(CCc2ccc(F)cc2)S(=O)(=O)c2c(OCCN3C(=O)[C@@H]4[C@H](C3=O)[C@@H]3C=C[C@H]4C3)cccc2O1 (some centres not stated)	x	3	x	x	x	x
CC(=O)Nc1ccccc1-c1nc2ccccc2n(C(C)C(=O)Nc2cccc(C)c2C)c1=O (configuration not stated)	-1%[46.1 µM]	9	x	1%[46.1 µM]	i	-10%
O=C(CCl)Nc1cccn2ncnc12	u	-60*	u	u	x	7.9µM*
CC(NC1CCCCC1)C(O)C12CC3CC(CC(C3)C1)C2 (configuration not stated)	7.3µM*	-23	u	u	u	-16%
COc1cc(NC(=O)COc2cc(O)c3c(c2)OC(C)(C)CC3=O)cc(OC)c1OC	x	0	0.32µM*	x	u	u
CCOc1ccc(S(=O)(=O)c2cn(Cc3ccc(C)cc3)c3ccc(OC)cc3c2=O)cc1	u	5	x	u	-2%	-10%
Cn1c(-c2ccncc2)nc2ccccc21	x	7	6%	x	x	x
O=C(Nc1ncc(Cc2ccccc2)s1)c1cccs1	u	69	u	u	x	u
CC(=O)OC1C[C@@]2(C)C(c3ccoc3)C[C@H]3O[C@@]32[C@@]2(C)C(=O)C(O)=C3C(C)(C)C(=O)C=C[C@]3(C)C12 (some centres not stated)	x	x	x	x	7.1µM*	8.9µM*
CNC(=O)COC(=O)/C=C/c1cccs1	u	-12	10%	1%	1%	4%
CC(=O)n1nc(-c2cccc(C)c2)nc1SCC(=O)Nc1ccccc1	-2%	-89*	6%	u	x	x
Cc1ccc(S(=O)(=O)/N=C2/C=C(Sc3ncn[nH]3)C(=O)c3ccccc32)c(C)c1	u	x	u	4.1µM*	x	x
Cc1ccc2cccc(NC(=O)c3ccc(-c4cccc(Cl)c4)o3)c2n1	1%[46.1 µM]	2	x	18%[46.1 µM]	-8%	-6%
CCCCC/C=C\C\C=C/C=C/C=C/[C@@H](SC[C@H](N)C(=O)O)[C@@H](O)CCCC(=O)O	x	x	x	x	-15%[0.293 µM]	-9%[0.293 µM]
CCN(CC)S(=O)(=O)c1ccc(-c2ccc(S(=O)(=O)N(CC)CC)cc2)cc1	u	-64*	u	u	x	x
CCOC(=O)c1c(C)[nH]c(C)c1S(=O)(=O)N1CCC(C(=O)N2CCN(c3cc(C)ccc3C)CC2)CC1	x	-14	x	-17%[46.1 µM]	u	u
O=C(c1ccc(-c2cccc([N+](=O)[O-])c2)o1)N1CCN(c2ccc([N+](=O)[O-])cc2)CC1	u	-61*	u	-30%	-7%	-2%
Cn1c(=O)n(C)c2cc([N+](=O)[O-])c(N3CCN(S(=O)(=O)c4ccc5ccccc5c4)CC3)cc21	u	-35	u	-29%	-22%	-14%
Cc1ccc2ccc[n+](Cc3ccccc3)c2c1	x	-82*	u	x	-20%	-28%
CC1CCc2c(sc(NC(=O)c3cc(-c4ccc(Br)cc4)on3)c2C(N)=O)C1 (configuration not stated)	u	-19	x	13%[46.1 µM]	2%	4%
CCn1c(/C=C2/C(=O)N(C)c3ccccc32)nc2ccccc2c1=O	-25%	55	-30%	u	-10%	-6%

From PubChem
